# Measured values as given in PubChem BioAssay (NCATS).
# “And” between values parts separate entries of the source, which are not always exact repeats. Identical values can stand only once. Records with an inconclusive call do not appear. Unmarked numbers belong to inactive results. The source made the active and inactive calls. Calls come from the whole dose curve; as a rule, active = well fitted cell-killing curve with a large enough effect; inconclusive = small, poorly fitted or top-dose-only effect; inactive = flat fitted curve, though single readings scatter.
# Assay: Cell Viability - SH-SY5Y (AID 544);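 note: 0% = DMSO alone and -100% = 100 µM tamoxifen; nearly all actives have a fitted effect of over 55% in size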
# Settings: SH-SY5Y neuroblastoma cell viability; viability change, negative = cytotoxic: at 92.2 µM (top of the series)
# Procedure, shortened: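 Luminescent ATP read-out (CellTiter-Glo) measures loss of viable SH-SY5Y neuroblastoma cells after 40 hr compound exposure at 37 °C. AC50 values derive from standard Hill modelling of qHTS concentration-response data.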
# 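Note: cells exposed to compound for 40 hours.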
Structure (SMILES),"viability change, negative = cytotoxic [%]",Potency
Brc1ccccc1,-11.2,
CCOP(=S)(OCC)SCSC(C)(C)C,-2.54,
C=C(C)C#N,-11.8,
CCSC(=O)Cl,2.28,
Cc1cccc([N+](=O)[O-])c1,-2.87,
Nc1c(Cl)c(Cl)nc(C(=O)O)c1Cl,-2.59,
CC(C)(C)OOC(C)(C)C,-6.81,
C=C(C)C(=O)OCC1CO1 (centres undefined),-3.88,
Cc1ccc([N+](=O)[O-])cc1C,-7.81,
O=[N+]([O-])c1ccc(Cl)c(Cl)c1,-4.37,
C=CC(=C)C,-2.66,
Cc1ccc2ccccc2c1,-11.8,
Nc1ccccc1Cl,-16.2,
Clc1ccc2ccccc2c1,4.41,
[O-][Br+2]([O-])O,,inactive
Clc1nc(Cl)nc(Nc2ccccc2Cl)n1,-6.73,
OCC1CO1 (centres undefined),-1.17,
C=CCOC(=O)c1ccccc1N,5.67,
C=CC(N)=O,,inactive
CC(C)(c1ccccc1)c1ccc(O)cc1,-9.17,

Structure (SMILES),"viability change, negative = cytotoxic [%]",Potency
CCN(CC)c1ccccc1,-7.36,
S=C=Nc1cccc2ccccc12,-4.16,
N#CCCCl,,inactive
O=NN(CCO)CCO,-18.1,
Cc1ccccc1N,-12,
C=CCOC(C)=O,-5.14,
CCCC(=O)Cl,-7.53,
NC(=S)Nc1ccccc1,,inactive
O=C(Cl)/C=C/C(=O)Cl,-10.3,
C=C(Cl)Cl,0.137,
ClCBr,-8.86,
COc1ccc(C=O)cc1OC,-13.3,
C=CC(=O)OCC,-2.89,
c1nc[nH]n1,-8.83,
c1ccc2c(c1)CCCC2,15.1,
CCCSC(=O)Cl,-20,
Clc1cccc(C(Cl)(Cl)Cl)n1,-10.7,
O=NN(c1ccccc1)c1ccccc1,1.41,
C1CCC2CCCCC2C1 (centres undefined),-4.2,
CC(O)CCl (centres undefined),-10.4,

# Assay: Cell Viability - Renal Proximal Tubule (AID 545);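 note: 0% = DMSO only and -100% = 100 µM tamoxifen; nearly all actives have a fitted effect of over 40% in size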
# Settings: renal proximal tubule cells viability; at 91.7 µM (top of the series), primary cells of rat origin unless noted
# Procedure, shortened: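 Primary rat renal proximal tubule cells (1000/well) were treated with compounds for 40 hr at 37 °C in complete medium. Intracellular ATP was measured by CellTiter-Glo luminescence, and AC50 values came from Hill-equation fits of concentration-response data.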
row,Structure (SMILES),"activity change, negative = cytotoxicity"
1,Brc1ccccc1,-2.95%
2,CCOP(=S)(OCC)SCSC(C)(C)C,1.14%
3,C=C(C)C#N,0.281%
4,CCSC(=O)Cl,-4.42%
5,Cc1cccc([N+](=O)[O-])c1,-7.28%
6,Nc1c(Cl)c(Cl)nc(C(=O)O)c1Cl,-10.2%
7,CC(C)(C)OOC(C)(C)C,-8.32%
8,C=C(C)C(=O)OCC1CO1 (centres undefined),-4.58%
9,Cc1ccc([N+](=O)[O-])cc1C,-10.6%
10,O=[N+]([O-])c1ccc(Cl)c(Cl)c1,-5.41% [at 91.7 µM]
11,C=CC(=C)C,5.45%
12,Cc1ccc2ccccc2c1,-15.4%
13,Nc1ccccc1Cl,6.03%
14,Clc1ccc2ccccc2c1,-5.07%
15,[O-][Br+2]([O-])O,-9.6% and -6.64%
16,Clc1nc(Cl)nc(Nc2ccccc2Cl)n1,-4.26%
17,OCC1CO1 (centres undefined),4.62%
18,C=CCOC(=O)c1ccccc1N,-5.75% [at 91.7 µM]
19,C=CC(N)=O,6.17% and -0.476%
20,CC(C)(c1ccccc1)c1ccc(O)cc1,-9.32%

row,Structure (SMILES),"activity change, negative = cytotoxicity"
1,CCN(CC)c1ccccc1,-4.65%
2,S=C=Nc1cccc2ccccc12,4.87%
3,N#CCCCl,1.51% and -5.91%
4,O=NN(CCO)CCO,-10.4%
5,C=CCOC(C)=O,-1.33%
6,CCCC(=O)Cl,0.416%
7,NC(=S)Nc1ccccc1,-4.19% [at 91.7 µM] and 2.38% [at 91.7 µM]
8,O=C(Cl)/C=C/C(=O)Cl,2.59%
9,C=C(Cl)Cl,-2.22%
10,ClCBr,-6.27%
11,COc1ccc(C=O)cc1OC,-7.47%
12,C=CC(=O)OCC,0.0849%
13,c1nc[nH]n1,-1.05%
14,c1ccc2c(c1)CCCC2,-0.896%
15,CCCSC(=O)Cl,-6.97%
16,Clc1cccc(C(Cl)(Cl)Cl)n1,-6.77%
17,O=NN(c1ccccc1)c1ccccc1,-4.13%
18,C1CCC2CCCCC2C1 (centres undefined),-9.71%
19,CC(O)CCl (centres undefined),-0.642%
